BLM helicase inh: Bloom syndrome helicase (human) inhibition. P54132. recombinant BLM DNA unwinding, fluorescence dequenching. Potency, µM (titrated, usually from 56.1 µM), inactives show at the highest dose activity change, negative = inhibition, most hits filed as inhibitors. actives 0.2% (n = 350,000). AID 2528;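 note: plate controls were vehicle for no effect and no enzyme for full effect; nearly all actives have a fitted effect of over 35% in size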
KAT2A inh: inhibitors of human GCN5L2 histone acetyltransferase | Q92830 | GCN5L2 HAT assay, ThioGlo1 CoA-SH fluorescence | Potency, µM (doses to about 58.9 µM), without a hit: at the top dose activity change, negative = inhibition, usual class: inhibitors | actives 0.21% (n = 390,000)
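GCN5L2 (20nM final) in 50mM HEPES, 0.1mM EDTA pH 7.5, 0.01% Tween-20 was preincubated 15 min at room temperature with compound, then given ThioGlo1 (50uM), H3(1-25) peptide (75uM) and acetyl-CoA (70uM); CoA-thiol fluorescence (Ex340/Em540) was read at 0 and 20 min.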
RECQ1 inh: RECQ1 (human) helicase inhibition; AID 2549; actives 0.54% (n = 240,000); RECQ1 DNA unwinding, red fluorescence kinetic read; Potency, µM (titrated, usually from 57.3 µM), inactives show at the top dose activity, negative = inhibition, usual class: inhibitors; P46063;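 note: plate controls were vehicle for no effect and no enzyme for full effect; nearly all actives have a fitted effect of over 30% in size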
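50 nM RECQ1T1 preincubated 15 min with compound in Tris pH 8.0 buffer with MgCl2, DTT, Tween-20 and 2.5 ug/ml poly(dI-dC); started with 200 nM TAMRA/BHQ-2 forked duplex and 2 mM ATP. Unwinding read as fluorescence (525/598 nm), two reads 2 h apart.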
APEX1 inh: inhibitors of human APE1 endonuclease. AID 2517. P27695. actives 0.35% (n = 350,000). Potency, µM (doses to about 65.8 µM), for the others: at the top dose activity change, negative = inhibition, usual class: inhibitors. recombinant APE1, TAMRA/BHQ-2 abasic DNA cleavage fluorescence;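 note: plate controls were vehicle for no effect and reference inhibitor for full effect; nearly all actives have a fitted effect of over 55% in size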
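Quantitative HTS: incision of a TAMRA/BHQ-2 double-stranded substrate bearing a tetrahydrofuran abasic site by 0.75 nM APE1 raises fluorescence. Substrate 50 nM final, added after 15 min compound preincubation at room temperature; progress as third-minus-first kinetic read difference.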
TDP1 block: blocks human tyrosyl-DNA phosphodiesterase 1; Potency, µM (doses to about 130 µM), without a hit: at the top dose activity change, negative = inhibition, most hits filed as inhibitors; Q9NUW8; actives 0.28% (n = 350,000); recombinant TDP1, AlphaScreen DNA substrate cleavage; note: nearly all actives have a fitted effect of over 40% in size
Target sequence (Q9NUW8 whole entry, looked up): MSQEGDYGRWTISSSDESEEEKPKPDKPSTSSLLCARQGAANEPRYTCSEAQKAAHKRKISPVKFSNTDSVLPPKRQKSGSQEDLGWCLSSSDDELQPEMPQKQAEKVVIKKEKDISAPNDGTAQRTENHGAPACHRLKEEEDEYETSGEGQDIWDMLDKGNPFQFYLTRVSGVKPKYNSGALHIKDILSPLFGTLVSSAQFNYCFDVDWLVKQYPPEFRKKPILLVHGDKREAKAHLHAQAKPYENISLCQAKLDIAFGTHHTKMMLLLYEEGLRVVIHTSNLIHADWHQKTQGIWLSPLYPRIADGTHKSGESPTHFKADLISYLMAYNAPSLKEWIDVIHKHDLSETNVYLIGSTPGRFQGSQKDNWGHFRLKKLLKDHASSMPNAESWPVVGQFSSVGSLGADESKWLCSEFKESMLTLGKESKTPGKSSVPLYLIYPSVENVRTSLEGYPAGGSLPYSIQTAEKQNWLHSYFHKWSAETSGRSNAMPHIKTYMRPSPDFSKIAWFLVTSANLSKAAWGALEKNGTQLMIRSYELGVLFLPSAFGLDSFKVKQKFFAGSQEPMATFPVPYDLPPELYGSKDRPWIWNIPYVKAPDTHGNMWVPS
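Recombinant E. coli-expressed Tdp1 (1 nM) preincubated with compound 15 min at RT, then 5'-biotin/3'-phosphotyrosine-FITC DNA substrate (15 nM) added for 5 min. AlphaScreen beads (10 ug/ml) added, 10 min RT; tyrosine-FITC cleavage read as signal loss.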
KDM4E inh: inhibitors of human JMJD2E histone demethylase; JMJD2E catalytic domain, FDH-coupled NADH fluorescence (FDH is formaldehyde dehydrogenase); actives 1.6% (n = 230,000); Potency, µM (top dose mostly 57.1 µM), for inactives: top-dose activity change, negative = inhibition, most hits filed as inhibitors; active = well fitted inhibition curve with a large enough effect, not every such curve was filed as active; inconclusive = small, poorly fitted or top-dose-only effect, or another doubt; inactive = no such curve, though single readings can be large or run the other way;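 note: 0% = wells with enzyme and -100% = buffer wells without enzyme; nearly all actives have a fitted effect of over 50% in size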
An asterisk follows results filed as active; [ ] = another dose, or the depositor's remark. The entries come from a sample that favours hits as a whole. Unless noted, calls come from the whole dose curve; as a rule, active = well fitted curve in the direction sought with a large enough effect; inconclusive = small, poorly fitted or top-dose-only effect, or another doubt; inactive = no such curve, though single readings can be large; an effect the other way counts as inactive or inconclusive. Unless noted, % is set by controls: 0 for no effect and ±100 for the full control effect; potency is the fitted concentration of half-maximal effect.

For COC(=O)C1=C(C(=O)OC)[C@@H]2Nc3ccccc3[C@@]23C[C@@H](C(=O)OC)N(S(=O)(=O)c2ccc(Br)cc2)C3=N1 the results were BLM helicase inh -7%[12.4 µM], RECQ1 inh -16%[11.5 µM], APEX1 inh -4%[12.4 µM], TDP1 block 11%[12.3 µM] and KDM4E inh -2%[11.4 µM].
CCN(CC)CCOC(=O)c1ccc(NC(=O)CCCN2C(=O)S/C(=C/c3ccc(OC)cc3)C2=S)cc1 was read as BLM helicase inh -7%, KAT2A inh -6%, APEX1 inh 34µM* and TDP1 block 7%.
Screening CCc1cc(=O)n2c([nH]c3ccccc32)c1C#N returned BLM helicase inh 1%, KAT2A inh -2%, RECQ1 inh -8%, APEX1 inh -2%, TDP1 block 9% and KDM4E inh inconclusive.
Screening O=C(N/N=C\c1ccccc1O)c1ccccc1O returned BLM helicase inh -6%, KAT2A inh inconclusive, RECQ1 inh -9%, APEX1 inh -4%, TDP1 block 32µM* and KDM4E inh 5µM*.
Screening N#Cc1ccc(NS(=O)(=O)c2ccc3c(c2)CCC(=O)N3)cc1 returned TDP1 block 1%.
Screening COCCN(C(=O)COC(=O)Cc1coc2cc(C)ccc12)c1c(N)n(Cc2ccccc2)c(=O)[nH]c1=O returned KAT2A inh -12%, APEX1 inh -33% and TDP1 block 28µM*.
Screening Cn1cccc1/C=C1/SC(=S)N(CC(=O)O)C1=O returned BLM helicase inh 0%, KAT2A inh -9%, RECQ1 inh 3%, APEX1 inh -6%, TDP1 block -8% and KDM4E inh 22µM*.
For COc1ccc(/C=C/N(CCc2ccc(OC)c(OC)c2)C(=O)C(F)(F)F)cc1 the results were BLM helicase inh -4%[12.4 µM], RECQ1 inh -7%[11.5 µM], APEX1 inh inconclusive and TDP1 block 5%[21 µM].
For O=C1c2ccccc2C(=O)N1c1cccc2ncccc12 the results were TDP1 block 2%.
For Cc1ccc(C)c(OCCC(=O)OCC(=O)N2CCN(S(=O)(=O)c3ccc(Cl)cc3)CC2)c1 the results were KAT2A inh -7%, APEX1 inh 46% and TDP1 block -14%.
`COC(CC(=O)NNC(=S)Nc1ccccc1)OC` gave BLM helicase inh 1%, KAT2A inh -1%, RECQ1 inh 14µM*, APEX1 inh inconclusive, TDP1 block -2% and KDM4E inh 3%.
O=C1CC(c2nc3ccccc3n2CCCCOc2ccccc2)CN1c1ccccc1Cl (stereo unspecified) was read as BLM helicase inh -12%, KAT2A inh -14% and TDP1 block 5%.
For N#Cc1cccc(NS(=O)(=O)c2ccc3c(c2)CCC(=O)N3)c1 the results were TDP1 block 1%.
Cc1ccc(C)c(S(=O)(=O)N2CCN(Cc3ccc(O)c4ncccc34)CC2)c1 was read as BLM helicase inh 0%, KAT2A inh 3%, RECQ1 inh inactive, APEX1 inh -4%, TDP1 block 8% and KDM4E inh 3.5µM*.
COc1ccc(-c2cc(-c3nnc(COC(=O)CC4CC5CCC4C5)o3)c3ccccc3n2)cc1OC (stereo unspecified) was read as BLM helicase inh -4%, KAT2A inh 35µM*, RECQ1 inh -3%, APEX1 inh 1%, TDP1 block 0% and KDM4E inh inconclusive.

Screens (PubChem BioAssay)
